Screening data (PubChem)
IL-1B inflam inh: blocks inflammasome-driven IL-1 beta release. THP-1 LPS/ATP IL-1B secretion, AlphaLISA, 16 h; hits give low values. activity change, % at 57.5 µM. 360,000 compounds, 4.7% hits. AID 743279; in the data active = activity change below about -50%; inconclusive = mostly about -30% to -49%; note: % is set by controls: 0 for no effect and ±100 for the full control effect
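THP-1 cells pretreated 1 hr with compounds (up to 57.5 uM final), then stimulated with LPS (250 ng/mL final) plus ATP (1.25 mM final); secreted IL-1B measured by AlphaLISA after 16 hr, decreased signal indicating inhibition.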
HepG2 viability: kills HepG2 cells in TGF-b inhibitor counter-screen; AID 588856; 410,000 compounds, 0.76% hits; HepG2 CAGA-GFP viability, ATP luminescence, 18 h; Potency, µM (top dose mostly 46.1 µM), for the others: top-dose activity change, negative = cytotoxicity, hits mostly cytotoxic; note: potency is the fitted concentration of half-maximal effect
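CellTiter-Glo luminescence gave cytotoxicity after 18 hours at 37 degrees C. The cells were HepG2 CAGA-GFP in 1% FBS DMEM, stimulated with 500 pg/mL TGF-beta after compound addition. %Activity was normalised to no-cell wells (complete cell-killing) and DMSO (no toxicity), and curves were fitted and classified.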
TGFb inhibitor: inhibitors of TGF-b signaling | HepG2 CAGA-GFP TGF-b/SMAD3 reporter, GFP fluorescence, 18 h; TGF-beta stimulated, 500 pg/mL final | Potency, µM (doses to about 46.1 µM), for inactives: at the top dose activity, negative = inhibition, usual class: inhibitors | 410,000 compounds, 1.2% hits | AID 588855; note: potency is the fitted concentration of half-maximal effect; % is set by controls: 0 for no effect and ±100 for the full control effect; nearly all actives have a fitted effect of over 65% in size
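Smad-responsive CAGA-GFP expression was quantified in HEPG2 cells exposed to compounds and 500 pg/mL final TGF-beta for 18 h at 37 degrees C; unstimulated wells defined full inhibition.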
S-ASM inh: inhibitors of human secretory acid sphingomyelinase | P17405 | placental ASM, HMU-PC fluorogenic substrate, 60 min | Potency, µM (series often up to 57.5 µM), for inactives: at the highest dose activity change, negative = inhibition, most hits filed as inhibitors | 340,000 compounds, 0.006% hits; note: potency is the fitted concentration of half-maximal effect
Target sequence (P17405 47-631 limits assumed): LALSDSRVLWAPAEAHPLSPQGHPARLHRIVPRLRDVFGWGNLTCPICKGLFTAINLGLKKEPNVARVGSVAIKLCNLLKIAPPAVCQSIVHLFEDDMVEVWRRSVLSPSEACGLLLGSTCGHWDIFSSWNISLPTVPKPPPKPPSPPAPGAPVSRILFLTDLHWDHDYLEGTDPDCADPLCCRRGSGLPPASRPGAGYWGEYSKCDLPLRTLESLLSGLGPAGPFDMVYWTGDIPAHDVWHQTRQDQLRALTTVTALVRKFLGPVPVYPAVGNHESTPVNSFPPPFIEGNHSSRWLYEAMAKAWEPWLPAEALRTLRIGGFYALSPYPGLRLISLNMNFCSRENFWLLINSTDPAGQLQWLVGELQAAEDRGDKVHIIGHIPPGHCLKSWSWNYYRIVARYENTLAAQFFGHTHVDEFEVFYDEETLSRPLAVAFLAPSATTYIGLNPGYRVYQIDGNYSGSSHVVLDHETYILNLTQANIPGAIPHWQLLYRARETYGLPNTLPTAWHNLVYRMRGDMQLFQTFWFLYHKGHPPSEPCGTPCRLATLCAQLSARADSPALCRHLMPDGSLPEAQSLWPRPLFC
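Human placenta-derived ASM enzyme was preincubated with compound for 10 minutes at room temperature, then given fluorogenic substrate HMU-PC0 (9 uM final) for 60 minutes at 37 °C; a pH 10 stop preceded fluorescence reading at Ex 386/Em 447 nm.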
DT40 TDP1 CPT: growth inhibition of DT40 Tdp1-/-;hTDP1 cells with camptothecin (screen for TDP1 inhibitors) | Potency, µM (doses to about 46.2 µM), inactives show at the highest dose activity change, negative = growth inhibition, actives largely listed as inhibitors | AID 686979 | chicken DT40 Tdp1-/-;hTDP1 cells + 20 nM CPT, ATP luminescence, 48 h | 420,000 compounds, 12% hits; note: potency is the fitted concentration of half-maximal effect; % is set by controls: 0 for no effect and ±100 for the full control effect; nearly all actives have a fitted effect of over 55% in size
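Chicken DT40 Tdp1-/- cells complemented with human TDP1, 400 cells/well, exposed to compounds plus 20 nM camptothecin for at least 48 h at 37 C; viability read as ATP content by CellTiter-Glo luminescence.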
DT40 TDP1 no CPT: qHTS for Inhibitors of human tyrosyl-DNA phosphodiesterase 1 (TDP1): qHTS in cells in absence of CPT; DT40 Tdp1-/- hTDP1 cells, no CPT, ATP luminescence, 48 h; Potency, µM (series often up to 46.2 µM), inactives show top-dose activity change, negative = growth inhibition, usual class: inhibitors; 420,000 compounds, 15% hits; note: potency is the fitted concentration of half-maximal effect; % is set by controls: 0 for no effect and ±100 for the full control effect; nearly all actives have a fitted effect of over 55% in size
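Readout: luminescence from CellTiter-Glo after 30 min in the dark at RT. Cells: DT40 Tdp1-/- with stable hTDP1, 400/well. Exposure: compounds alone, ≥48 hr, 37 °C.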
The depositor's hits bear a star; ? = inconclusive; nt = no result given. Sampled rows, rich in hits. Any-hit rate of the full collection: about 19%. Unless noted, calls come from the whole dose curve; as a rule, active = well fitted curve in the direction sought with a large enough effect; inconclusive = small, poorly fitted or top-dose-only effect, or another doubt; inactive = no such curve, though single readings can be large; an effect the other way counts as inactive or inconclusive.

SMILES | IL-1B inflam inh | HepG2 viability | TGFb inhibitor | S-ASM inh | DT40 TDP1 CPT | DT40 TDP1 no CPT
CCOC(=O)c1c(CSc2ccsc2)n(C)c2cc(Br)c(O)c(CN(C)C)c12 | -53* | 10µM* | ? | -7% | 18µM* | 23µM*
CCOC(=O)c1c(Nc2ccc(OCC)cc2)nnc(-c2ccccc2)c1-c1ccccc1 | nt | -23% | -29% | nt | 15µM* | 21µM*
CC(=O)c1cccc(NS(=O)(=O)c2ccc(-c3cnc(C4CC4)o3)cc2)c1 | -4 | -14% | -30% | 9% | 4.1µM* | 2.6µM*
CC(=O)NCc1ccc(-c2csc(NC(=O)CCc3nc4ccccc4c(=O)[nH]3)n2)s1 | 20 | -6% | 12% | -2% | ? | ?
CC(C)NC(=O)N1CC[C@@]2(CCCN(S(=O)(=O)c3ccccc3)C2)C1 | nt | nt | nt | nt | 14% | -14%
Cc1cnc(NC(=O)c2ccc(F)c(S(=O)(=O)N3CCOCC3)c2)s1 | 10 | 8% | ? | -1% | ? | ?
CC(C)(C)c1ccc(Oc2ccc(NC(=O)c3cccs3)cn2)cc1 | -80* | -48% | ? | -11% | ? | ?
Cc1cc(NC(=O)Nc2ccc(F)cc2)no1 | -8 | 15% | 2% | -3% | -3% | -14%
COc1ccc2c(c1)c(=O)c(S(=O)(=O)c1ccc(F)cc1)cn2Cc1ccccc1Cl | nt | -15% | 9% | nt | 0.26µM* | 0.23µM*
C[C@H]1CN([C@@H](C)CO)S(=O)(=O)c2ccc(Br)cc2O[C@@H]1CN(C)C(=O)Cc1ccccc1 | -13 | 4% | 10% | nt | ? | ?
CCOC(=O)[C@@H]1[C@H]2COc3cc(OC)ccc3[C@@H]2N2C(=O)N(c3cccc(Cl)c3)C(=O)[C@]12C | -16 | -5% | 2% | 4% | ? | ?
O=C(Cc1ccccc1)N/N=C/c1ccccc1OCc1ccc(Cl)cc1 | -20 | 1% | 0% | -16% | ? | ?
O=C(COc1ccc(S(=O)(=O)NC2CCCCC2)cc1)N1CCN(c2ccc(F)cc2)CC1 | -21 | 0% | ? | 0% | 16µM* | 21µM*
COc1ccc(/C(N)=N/OC(=O)Cc2ccc(OC)c(OC)c2)cc1 | -78* | -11% | 1% | -1% | ? | ?
CN(CC(=O)Nc1ccc(F)cc1)C(=O)COC(=O)C1=COCCO1 | 19 | -3% | -1% | -3% | -8% | 3%
COc1ccc(NC(=O)Cn2c(=O)sc3ccccc32)cc1 | 5 | -10% | 7% | -2% | 1% | -18%
Cc1ccccc1NC(=O)COC(=O)COc1ccc2ccc(=O)oc2c1 | -24 | 15% | -2% | nt | -7% | ?
CN(CC(=O)Nc1cccc(F)c1)C(=O)c1cc([N+](=O)[O-])ccc1N1CCCCC1 | 15 | 0% | -18% | -6% | ? | 29µM*
O=C(C[C@@H]1C[C@H]2c3cc(NC(=O)C4CCC4)ccc3O[C@H]2[C@@H](CO)O1)NCc1ccc(-c2ccccc2)cc1 | 5 | 16µM* | ? | nt | 18µM* | 21µM*
COc1cc(S(=O)(=O)Nc2cccc(C)c2)ccc1NC(=O)c1cccnc1 | 0 | -28% | -4% | 1% | ? | 15µM*
C=CCOc1c(Cl)cc(CNCCC)cc1Cl | -6 | -34% | 6% | 0% | ? | ?
O=C(C1CCCN(S(=O)(=O)c2cccc3nsnc23)C1)N1CCN(c2ccccc2F)CC1 (stereo not given) | nt | -17% | ? | nt | 18µM* | 15µM*
CCOC(=O)N1CCN(C(=O)C2CCN(C(=O)c3ccccc3C)CC2)CC1 | -103* | -96% | ? | -1% | 0.92µM* | 1µM*
COC1=CC(=O)C[C@@H](C)[C@]12Oc1c(Cl)c(OC)cc(OC)c1C2=O | -2 | -4% | 15% | 1% | ? | 17µM*
Cc1cccc(N2CCN(C(=O)c3cccn4c(=O)c5cc(Cl)ccc5nc34)CC2C)c1 (stereo not given) | nt | 2% | -10% | nt | 18µM* | ?
SMILES | IL-1B inflam inh | HepG2 viability | TGFb inhibitor | S-ASM inh | DT40 TDP1 CPT | DT40 TDP1 no CPT
COC(=O)c1[nH]c2cc(OC)ccc2c1NC(=O)CCN1CCN(c2ccccc2)CC1 | -14 | -1% | 4% | 0% | ? | ?
C=CCOc1ccc(CNn2cn[nH]c2=S)cc1 | 6 | -2% | 1% | 0% | -3% | -5%
COc1cc(C(=O)Nc2cccc(-c3nc4cc(C)ccc4o3)c2)cc(OC)c1OC | -5 | 2% | 0% | -9% | 23µM* | ?
Oc1ccc(-c2nnc(Nc3cccc(O)c3)c3ccccc23)cc1 | 0 | -22% | -16% | -5% | -29% | -1%
CCc1cccc(NC(=S)N2CCC(c3ccccc3)C2)c1 (stereo not given) | -1 | 16µM* | -27% | 0% | ? | ?
NS(=O)(=O)c1ccc(NC(=O)CSc2nc3ccccc3n2-c2ccccc2)cc1 | -10 | -14% | -3% | -21% | ? | ?
Cc1onc(-c2c(Cl)cccc2Cl)c1C(=O)N(C)Cc1ccccc1 | 10 | -16% | -10% | -2% | -28% | -28%
COc1ccccc1N1CCN(CCN(C(=O)C2CCCCC2)c2ccccn2)CC1 | 8 | -7% | -18% | -3% | ? | 23µM*
CCOC(=O)c1c(-c2ccc(OC)cc2)csc1NC(=O)C1CCCO1 (stereo not given) | -20 | -16% | 12% | -15% | ? | ?
COc1ccc(NC(=O)c2cc(-c3ccncc3)nc3ccc(Br)cc23)cc1OC | -6 | -81% | ? | -5% | ? | 21µM*
